# In the library only some 2.3% were active in any assay of this set; here they are far more common.
# HIF-2a block: HIF-2a reporter inhibitors, primary screen, luminescence, 786-0 RCC cells; 786-0 RCC cells HIF-2a reporter, luciferase luminescence, overnight; AID 624352, 2012; inhibition, % at 18.8 µM; 0.72% of 360,000 active;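 active = inhibition of the luminescence signal of 40% or more relative to plate controls, in a single-dose primary screen at 18.75 µM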
# hiPSC survival: enhancers of single-cell hiPSC survival, primary screen, ATPlite luminescence; 100% = ROCK inhibitor wells, 0% = DMSO; survival enhancement, % at 20 µM; 0.044% of 360,000 active; AID 602274, 2012; in the data active = survival enhancement above about 18%;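 also: cells exposed to compounds for 16 hours before the ATP read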
# KKLEB tox: cytotoxicity in KKLEB CF airway cells, primary screen, cytotoxicity control for CF NF-kB inhibitor project, cell-based, uHTS, fluorescence assay plates | activity change (cytotoxicity), % at 5 µM | KKLEB CF airway cells viability, ATPlite luminescence, overnight; active compounds read low; cells stimulated with P. aeruginosa culture filtrate | AID 602141, 2011 | 0.36% of 360,000 active;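 active = corrected activity change at or below -50% at 5 µM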
# TWEAK Fn14 block: inhibitors of TWEAK-Fn14 signaling, primary screen, luciferase reporter cells, uHTS | TWEAK-stimulated Fn14 reporter cells, luciferase luminescence, 8 h | inhibition, % at 10 µM | 2% of 360,000 active | AID 1159606, 2016; in the data active = inhibition above about 50%
# LGR2 inh: inhibitors of bursicon-induced LGR2 CRE-luciferase signal, primary screen, cell-based, HEK293, CRE-luciferase reporter, bursicon stimulation. Drosophila bursicon receptor LGR2 (rickets). bursicon-stimulated, 4 h. inhibition, % at 9.99 µM. 0.35% of 380,000 active. AID 720647, 2013;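 active = drop in luminescence signal, shown as inhibition above about 50% in the replicate tests, limit read from the data, passing the limit was not always enough; inconclusive = probably only some replicates passing the limit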;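 also: agonist challenge used bursicon conditioned medium at about half maximal strength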
# CF NFkB inh: inhibitors of PAF-induced NF-kB signaling, primary screen, cell-based, GFP fluorescence, uHTS; 0.86% of 360,000 active; KKLEB NF-kB-GFP reporter, GFP fluorescence overnight; inhibition, % at 5 µM; AID 588850, 2011;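 active = at least 50% inhibition at 5 µM, scaled per plate between neutral and stimulator controls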;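 also: PAF is a Pseudomonas aeruginosa culture filtrate used as stimulus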
# Numbers stand for hits; . = inactive; ? = inconclusive; / = no result shown.
SMILES,HIF-2a block,hiPSC survival,KKLEB tox,TWEAK Fn14 block,LGR2 inh,CF NFkB inh
Cc1cccc2cc(-c3nc4ccc(C(=O)O)cc4[nH]3)c(=O)oc12,.,.,.,85.2,/,.
CCCC(=O)Nc1nc2ccc(NC(=O)c3ccccc3F)cc2s1,.,.,.,.,.,.
COc1cccc(/C=N/Nc2nc3ccccc3[nH]2)c1O,.,.,.,.,.,.
C/C=C/c1cnc2c(c1)C(=O)N([C@@H](C)CO)C[C@H](C)[C@@H](CN(C)C(=O)CCN1CCCCC1)O2,/,/,/,/,.,/
COc1ccc(OC)c(S(=O)(=O)Oc2ccc(N)c3ccccc23)c1,.,.,.,87,.,.
Cc1nc(S(=O)(=O)Nc2ccc3c(c2)OCCO3)cn1C,.,.,.,.,.,.
Oc1ccccc1-c1cc(-c2cccc(F)c2)n[nH]1,.,.,.,.,/,.
C[C@@H]1CN([C@H](C)CO)C(=O)c2cccc(NC(=O)NC3CCCCC3)c2O[C@@H]1CN(C)Cc1ccc2c(c1)OCO2,/,/,/,/,.,/
CCCCCCCCCCCCCCCCn1cc[n+](C)c1,82,.,-94,78,/,84
COc1ccc(N(C)S(=O)(=O)c2cccc(C(=O)Nc3nc4ccccc4[nH]3)c2)cc1,.,.,.,.,.,.
CO[C@H]1CN(C)C(=O)c2cc(NS(C)(=O)=O)ccc2OC[C@@H](C)N(C(=O)CC2CC2)C[C@@H]1C,/,/,/,/,.,/
C[C@H]1CN([C@@H](C)CO)C(=O)Cc2cc(NS(=O)(=O)c3ccccc3)ccc2O[C@H]1CN(C)C(=O)Nc1ccc2c(c1)OCO2,/,/,/,/,.,/
O=[N+]([O-])/C=C/c1c(OCc2ccccc2)ccc2ccccc12,95,.,-54,.,/,61
CC(=O)Nc1ccc(NC(=O)c2cccc(-c3cc4ccccc4oc3=O)c2)cc1,.,.,.,.,.,.
COc1cc(-c2cc3nc(NCCOc4ccccc4)ccn3n2)cc(OC)c1OC,.,.,.,58.3,.,.
COc1ccc(S(=O)(=O)Nc2ccc3c(c2)C(=O)N([C@@H](C)CO)C[C@@H](C)[C@@H](CN(C)CC2CC2)OCCCC[C@@H](C)O3)cc1,/,/,/,/,.,/
COc1ccc(NS(=O)CCCc2ccccc2)cc1 (configuration not stated),.,.,.,54.3,.,.
O=C(O)/C=C/c1cnc2ccccc2n1,.,.,.,.,.,.
C[C@@H]1CCCCO[C@@H](CN(C)C(=O)CCC(F)(F)F)[C@@H](C)CN([C@H](C)CO)C(=O)c2cc(NC(=O)Nc3ccc4c(c3)OCO4)ccc2O1,/,/,/,/,.,/
Cc1cc(C(=O)Cn2nc(C(=O)O)c3ccccc3c2=O)c(C)n1C1CC1,.,.,.,.,.,.
O=[N+]([O-])c1ccc(COc2ccc(-c3[nH]ncc3-c3ccccc3)c(O)c2)cc1,.,.,.,.,.,.
Cc1c(/C=N/Nc2nc3ccccc3[nH]2)c2ccccc2n1C,.,.,.,94.0,.,.
CCOc1ccc(OCc2ccc(C(=O)NN=Cc3ccc[nH]3)cc2)cc1,.,.,.,52,.,.
O=C(NNS(=O)(=O)c1ccc(F)cc1)c1ccc(O)cc1,.,.,.,62.5,.,.
COc1ccc(C(C(=O)NC2CCCC2)N(C(=O)c2ccoc2C)c2ccc(C)cc2)cc1 (configuration not stated),.,.,.,.,.,.
SMILES,HIF-2a block,hiPSC survival,KKLEB tox,TWEAK Fn14 block,LGR2 inh,CF NFkB inh
COc1cc(Nc2c3ccccc3nc3ccccc23)cc(OC)c1OC,46.2,.,.,.,.,.
COc1ccc2nc(NC(=O)c3ccccc3C(=O)O)sc2c1,.,.,.,.,.,.
Cc1c(-c2cccc(Cl)c2)nc2ccccc2c1C(=O)OCC(=O)Nc1ccc2c(c1)OCO2,.,.,.,52,.,.
Cc1cc(C)nc(S/C=C/C(=O)c2ccccc2F)n1,.,.,.,93.2,/,76.4
COCCCNC(=O)c1cccs1,.,.,.,.,/,.
O=C(C[C@@H]1C=C[C@@H](NC(=O)c2ccccc2)[C@H](CO)O1)Nc1ccc(-c2ccccc2)cc1,/,/,/,/,.,/
O=C(C1CCN(S(=O)(=O)c2cccc3nsnc23)CC1)N1CC=C(c2ccccc2)CC1,.,.,.,.,/,.
O=C1CSC(=S)N1/N=C/c1ccc(O)c(O)c1O,.,.,.,78,/,.
Cc1cc(Oc2ccc(N)cn2)cc(C)c1Cl,.,.,.,.,.,.
Cc1ccc(OCc2nc(C#N)c(N3CCN(Cc4ccccc4)CC3)o2)cc1,.,.,.,103,/,.
C[C@H]1CN([C@@H](C)CO)C(=O)c2cccc(NC(=O)c3cnccn3)c2O[C@@H]1CN(C)S(=O)(=O)c1ccccc1,/,/,/,/,.,/
COc1ccc(NC(=O)N(C)C[C@@H]2Oc3ccc(NC(=O)Nc4ccccc4)cc3C(=O)N([C@@H](C)CO)C[C@@H]2C)cc1,/,/,/,/,.,/
CC(C)COC(=O)c1cccc2c1-c1ccccc1/C2=N\O,.,.,.,.,/,.
COc1ccccc1N(C)S(=O)(=O)c1ccc(C(=O)OCC(=O)N(C)c2ccccc2)cc1,.,.,.,.,.,.
COc1ccc(C(C)=O)cc1CSc1nnc(Nc2ccc(C)cc2)s1,.,.,.,63,/,.
CCC(=O)N(C1=C(NC)C(=O)c2ccccc2C1=O)C(C)C,.,.,.,61,.,.
CCCNC(=O)Nc1ccc2c(c1)OC[C@H](C)N(C(=O)CC)C[C@@H](C)[C@@H](OC)CN(C)C2=O,/,/,/,/,.,/
O=C(Nc1ccccc1)C1=C[C@@H](C2CCCCC2)C[C@@H](OCCCCO)O1,.,.,.,62,.,.
Cc1ccc(O)c(C=Nc2cc(C)ccc2O)c1,.,.,.,.,/,.
CCOC(=O)C1=C(N)N(c2ccccc2)C2=C(C(=O)CCC2)C1c1cccnc1 (configuration not stated),.,.,.,52,.,.
COc1cccc(OC)c1OC(=O)C1CC(=O)N(c2ccc3c(c2)OCCO3)C1 (configuration not stated),.,.,.,68,.,.
Nc1ccc2ccc(O)cc2c1,.,.,.,.,.,.

# Bioassay records deposited in PubChem by several laboratories.
